About 83,000 compounds went through this panel and 20% of them were active in at least one assay; those are over-represented in the sample as a whole.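 Each cell line was grown in a 96-well plate and treated with one concentration of compound for 48 hours. Values below 10 were considered active.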 A number with no mark means an inactive call. Calls of active or inactive are those of the source.

The test system of this assay is MDA-MB-435 melanoma. Kind of assay: NCI-60 one-dose screen, 48 h (100 = growth as untreated, 0 = no growth, -100 = all killed). Particulars: 10 µM unless noted. As to the method:
Growth inhibition of the MDA-MB-435 human Melanoma tumor cell line is measured as a screen for anti-cancer activity. Cells are grown in 96 well plates and exposed to the test compound for 48 hours. Compounds are tested at a single concentration, which is 10^-5 M for most compounds. The reported endpoint is percent growth (GI% or GIPRCNT), where numbers from 0 - 100% represent growth inhibition, and numbers from -100% - 0 represent cell death. For example, a value of 40 represents 60% growth inhibition. A value of 0 means no net growth occurred over the course of the experiment. A value of -40 indicates 40% of cells at the beginning of the experiment died by the end of the experiment. A value of -100 means all cells are dead at the end of the experiment.
NCI-60 Human Tumor Cell Lines Screen was performed using the standard one-dose NCI protocol, which is described in more detail at https://dtp.cancer.gov/discovery_development/nci-60/default.htm.
Compounds with GIPRCNT values below 10 were considered active. Activity score was based on GIPRCNT using the following formula: […]
Score is 0 for GIPRCNT values of 100 or above, 50 for GIPRCNT values of 0, and 100 for GIPRCNT values of -100.
Turning to `Oc1c(CN2CCN(c3ccccc3F)CC2)cc(Br)c2cccnc12`, the growth was -48.3% (active). With `COc1cc(C#N)cc2[nH]c(=O)oc12` the figure was 97.9%; with `N#C/C(=C\c1c(-c2ccccc2)[nH]c2ccccc12)S(=O)(=O)c1ccccc1`, 7.27% (active). For the compound `O=C1C(=O)c2c(ccc3ccccc23)-c2ccccc21`, the growth was -58.6% (active).

`CCc1ccc(CNCC(O)c2ccccc2)cc1` (stereo not given): the growth is 69.9%. In the case of `O=c1c2cc(F)ccc2sc2c(NCCN3CCCC3)nc3ccccc3c12`, the growth was 23.2%. Consider `CC(C)CCNCC(O)Cn1c2ccccc2c2ccccc21` (stereo not given), for which the growth is 5.65% (active).

Turning to `O=C(Nc1ccc(I)cc1F)c1cc(Br)ccc1O`, the growth was -3.54% (active). With `COC(=O)C1(C)COP(=O)(Nc2ccc(OC)cc2)OC1` (stereo not given) the figure was 105%; with `CC(=O)O[C@@H]1/C=C/C(=O)N[C@@H](C)CCC/C=C/[C@@H]2CCC[C@H]21`, 106%. Turning to `COc1ccc(-n2c(C(O)c3ccccc3)nn(CN3CCOCC3)c2=S)cc1` (stereo not given), the growth was 106%. The result for `COc1ccc(CCN2C(=O)CCSC2=S)cc1OC` reads 96.2%; that for `COc1cc(C(C)n2cc(-c3ccccc3)nn2)ccc1OC1CCCC1` (stereo not given), 65.4%.

In the case of `CCC1=C[C@@H]2CN(C1)Cc1c([nH]c3ccccc13)[C@@](C(=O)OC)(c1cc3c(cc1OC)N(C)[C@H]1[C@@](O)(C(=O)OC)[C@H](OC(C)=O)[C@]4(CC)[C@@H]5C[C@@H]5CN5CC[C@]31[C@@H]54)C2`, the growth is -57.7% (active). With `COc1cc(/C(C#N)=C/c2nc3c(N4CCOCC4)nc(Cl)nc3n2C)cc(OC)c1OC` the figure was -48.5% (active). With `Nc1ccc(-c2nn3c(CCC(=O)c4nc5ncccc5[nH]4)nnc3s2)c(O)c1` the figure was 97.2%. As for `CN1CCN(Cc2ccc(C(=O)Nc3cncc(C#Cc4cnc(N)c5ccccc45)c3)cc2C(F)(F)F)CC1`, the growth is -89.2% (active).

Regarding `COc1cc(NC(=O)CCSc2nc3ccccc3c(=O)n2Cc2ccccc2)cc(OC)c1OC`, the growth was 89.9%. The result for `CCN(CC)CCNC(=O)C(Cl)=C1C(Cl)=C(Cl)C(Cl)=C1Cl` reads 33.9%; that for `NCCOc1ccccc1/C=C1\c2ccccc2-c2ccc([N+](=O)[O-])cc21`, -53.8% (active). With `O=c1nc2sc3nc4ccccc4cc3cc-2s1` the figure was 117%; with `O=C(/C=C/c1cccc(Cl)c1)OCc1ccc2cc1OCC#C/C=C\C#CCO2`, 106%. With `Nc1ccc(-c2ccc(-c3ccccc3N)c3[nH]c4ccccc4c23)cc1`, the growth is -58.9% (active). The result for `O=C(/C=C/c1ccc(Cl)cc1)c1ccc(Nc2nc(NCCO)nc(N3CCOCC3)n2)cc1` reads 77.9%; that for `CCN(CC)CCCNc1ccnc2cc3ccccc3cc12`, 87.3%. Regarding `Cc1cccc2c(=O)c3c(sc12)c(NCCN)nc1ccccc13`, the growth was -93.9% (active). The result for `O=NN(Cc1cccnc1)C(=O)NC1CCCCC1` reads 108%; that for `COc1ccc(-c2nc(-c3ccccn3)c(-c3ccccn3)n2CC(C)C)cc1OC1CCCC1`, 26.9%. With `O=C1c2cc(I)ccc2Oc2cc([N+](=O)[O-])ccc2N1c1ccc(Cl)cc1F` the figure was 60.4%; with `CCOC(=O)c1cc2c(n1Cc1cccc(OC)c1)-c1oncc1CCC2`, -13.4% (active). `COc1cc(/C=C/C(=O)c2c(C)nc3ccccc3c2/C=C/c2ccccc2)cc(OC)c1OC`: the growth is 3.78% (active). With `CN(C)c1ccc(/C=C/c2ccnc3c(O)cccc23)cc1` the figure was 18.6%; with `Cc1cc2c(c(C)c1Cl)C(=O)/C(=C/c1cccc([N+](=O)[O-])c1)O2`, 99.5%; with `COc1ccc(-c2nc(N3CCN(C(=O)C4CCCCC4)CC3)c3c4c(sc3n2)CCCC4)cc1`, -54.1% (active). As to `CCCCCCC(O)(c1ccc(F)cc1)C(CN1CCOCC1)c1ccccc1` (stereo not given), the growth is 35.8%. With `CCOc1cc(Cl)c(C(C)NC(=O)c2cccc(OC)c2)cc1OCC` (stereo not given), the growth is -28.6% (active). `O=c1oc2ccc(Cl)cc2c(=O)n1-c1cc(C(F)(F)F)cc(C(F)(F)F)c1`: the growth was -4.47% (active). With `O=c1oc2ccc(Cl)cc2c(=O)n1-c1ccc(Cl)cc1F` the figure was -5.48% (active); with `COc1ccc(C)c2sc(N(Cc3cccnc3)C(=O)c3ccc(C#N)cc3)nc12`, 10.1%. Regarding `CCN1C(=O)N(CC)C2C1NN=c1s/c(=C3\C(=O)N(C(C)C)c4ccccc43)c(=O)n12` (stereo not given), the growth was -12.1% (active).
